USP10 inh: human USP10 deubiquitinase inhibition; 47,000 compounds, 1.1% hits; Q14694; purified USP10, Ub-rhodamine fluorescence, 60 min; inhibition, % at 20 µM
OTUD3 inh: inhibitors of human OTUD3 deubiquitinase. Q5T2D3. purified OTUD3, Ub-rhodamine fluorescence, 2 h. inhibition, % at 25 µM. 47,000 compounds, 0.7% hits. AID 1645858
USP8 inh: inhibitors of human USP8 deubiquitinase; AID 1645853; purified USP8, Ub-rhodamine cleavage fluorescence, 30 min; inhibition, % at 20 µM; 47,000 compounds, 4.2% hits; P40818
UCHL1 block: human UCHL1 deubiquitinase inhibition; P09936; purified UCHL1, Ub-rhodamine cleavage fluorescence; inhibition, % at 20 µM; 47,000 compounds, 0.2% hits
USP7 block: human USP7 deubiquitinase inhibition; purified USP7, Ub-rhodamine cleavage fluorescence; inhibition, % at 20 µM; 47,000 compounds, 0.3% hits
Numbers stand for hits; – = inactive. Sampled rows, rich in hits. Any-hit rate of the full collection: about 4.9%. Rule as the data show it: active = inhibition above about 30%; inactive = the rest.

SMILES	USP10 inh	OTUD3 inh	USP8 inh	UCHL1 block	USP7 block
COc1ccc(CSc2nc3ccncc3n2CC(=O)Nc2ccc(C)cc2C)cc1	–	33.7	–	–	–
O=C(COc1ccc(Cl)cc1Cl)Nc1ccc2[nH]c(=O)[nH]c2c1	31	–	51	–	–
N#Cc1ccc(CN2CCC(C3CCCCCN3C(=O)C3CCOCC3)CC2)c(F)c1 (stereo not drawn)	–	–	–	–	–
COc1cccc(-n2c(=O)c(C(=O)NCc3ccccc3)c(O)c3cccnc32)c1	–	–	80.1	–	–
Cc1ccc(Cn2nnc3c(=O)[nH]c(C4CCN(S(=O)(=O)c5ccc(S(=O)(=O)NC6CC6)cc5)CC4)nc32)cc1	–	–	–	–	–
Cc1cccc(Cc2nc(CC(=O)Nc3ccccc3)n[nH]2)c1	–	–	–	–	–
CC(NC(=O)C1(c2ccc(F)cc2)CCCC1)c1nc2ccccc2[nH]1 (stereo not drawn)	–	–	–	–	–
O=C(CCc1nc2sc3c(c2c(=O)[nH]1)CCCCC3)Nc1ccc(F)cc1F	–	–	42.2	–	–
Cc1cccc(Nc2nc(C)c(C(=O)NCc3cccnc3)s2)n1	–	–	–	–	–
CCOc1ccc2nc(NCCc3ccc(Cl)cc3Cl)sc2c1	–	–	–	–	–
O=S(=O)(Nc1ccc2cn[nH]c2c1)c1ccc2c(c1)OCCO2	–	–	–	–	–
O=C(CCn1c(=S)oc2ccccc21)Nc1ccc(O)c(-c2nc3ccccc3o2)c1	–	–	33.3	–	–
Cc1ccc(Cn2cnc3c(nnn3-c3cccc(F)c3)c2=O)cc1	–	–	42.4	–	–
COC(=O)c1ccc(Cn2nnc3c(=O)[nH]c(C4CCCN(S(=O)(=O)c5ccc(C)cc5)C4)nc32)cc1 (stereo not drawn)	41	–	–	–	–
O=C(CN1CCc2ccccc21)Nc1cc(C(=O)O)ccc1O	–	–	49.5	–	–
Cc1ccc2nc(CNc3ccc(F)cc3C)cc(=O)n2c1	–	42.0	93.0	31.7	–
O=C(Nc1cccc(Cl)c1)c1[nH]nc2c1COc1ccccc1-2	–	–	75	–	–
O=C(CC1N=C(N2CCN(c3ccccc3)CC2)NC1=O)Nc1ccc(Cl)cc1 (stereo not drawn)	–	–	–	–	–
Cc1c(CC(=O)N2CCN(c3ccccc3)CC2)c(=O)oc2c(C)c(O)ccc12	–	–	31	–	–
COc1ccc(C(=O)NC(Cc2ccccc2)c2nc3ccccc3[nH]2)c(OC)c1 (stereo not drawn)	–	–	95	–	–
CSc1cccc(NC(=O)C2Cc3ccccc3CN2C(=O)c2ccco2)c1 (stereo not drawn)	–	–	–	–	–
Cc1nn(-c2ccc(Cl)cc2)c2[nH]c(=O)c(CNCc3ccco3)cc12	–	–	44.2	–	–
COc1ccc2c(C)c(CC(=O)N[C@@H](Cc3c[nH]c4ccc(O)cc34)C(=O)O)c(=O)oc2c1C	–	–	45.5	–	–
COc1ccccc1NC(=O)Cn1c(=O)n(-c2ccccc2)c2ncccc21	–	–	–	–	–
Cn1nc(C2CCN(C(=O)Cc3cccc(F)c3)CC2)c2nccnc21	–	–	82	–	–
SMILES	USP10 inh	OTUD3 inh	USP8 inh	UCHL1 block	USP7 block
CC(=O)N1CCN(c2nc3c(s2)CC(C(=O)NCc2ccccc2F)CC3)CC1 (stereo not drawn)	–	–	–	–	–
O=C(Cn1cc(C(=O)C2CC2)c2ccccc21)NCc1ccc2c(c1)OCO2	–	–	69.4	–	–
Cc1cc(NC(=O)C2(c3ccc(F)cc3)CCCC2)n(-c2nc3ccccc3[nH]2)n1	–	–	70	–	–
CCc1ccc2ncc(S(=O)(=O)c3ccccc3)c(N3CCCC3)c2c1	–	–	36.5	–	–
Cc1nc2c(c3c1COC(C)(C)C3)c(=O)ncn2Cc1ccccc1	–	–	–	–	–
O=C(Nc1cccc2ccccc12)N1CCC(c2nc3c(nnn3Cc3ccc(F)cc3)c(=O)[nH]2)CC1	–	–	97	–	–
CC(C)N1C[C@]2(CCC1=O)CN(C)C[C@H]2C(=O)N1CCN(c2ccccc2)CC1	–	–	–	–	–
Cc1nc2ccccc2c2oc(C(=O)Nc3ccc4c(c3)OCCO4)cc12	–	–	52	–	–
OC(c1ccc2c(c1)OCO2)c1ncc(-c2ccc3ccccc3c2)[nH]1 (stereo not drawn)	–	–	40.0	–	–
O=c1[nH]c(C2CCN(S(=O)(=O)c3ccc(S(=O)(=O)NC4CC4)cc3)CC2)nc2c1nnn2Cc1cccc(Cl)c1	32	–	–	–	–
CCC1CCCCN1c1ccnc(N2CCC(C(=O)O)CC2)n1 (stereo not drawn)	–	–	–	–	–
N#Cc1ccc(CN2CCN(C(=O)c3cc(-c4cccnc4)nc4ccccc34)CC2)cc1	–	–	–	–	–
CCc1ccc(NC(=O)CSc2ncc(S(=O)(=O)c3ccccc3)c(=O)[nH]2)cc1	–	–	–	–	–
Cc1cccc(OC(C)C(=O)Oc2ccc(-n3cnnn3)cc2)c1C (stereo not drawn)	–	–	–	–	–
Cc1nc2ccccc2n1CC(O)Cn1c2ccccc2c2ccccc21 (stereo not drawn)	–	–	–	–	–
CC(C)N1CC[C@@H]2[C@H]1C(=O)NC[C@H](CCC(=O)N1CCOCC1)N2C	–	–	–	–	–
COc1cccc(C(=O)Nc2ccccc2-c2nc3ccc(C)cc3[nH]2)c1	–	–	–	–	–
O=C(Cn1ccc2ccc(Br)cc21)NCc1ccc2c(c1)OCO2	–	–	–	–	–
Cc1ccc(-c2cc(C(F)F)n3ncc(C(=O)Nc4ccc5c(c4)OCO5)c3n2)cc1	–	–	47	–	–
O=C(Nc1ccc(-n2cccc2)cc1)c1ccc(F)cc1	–	–	–	–	–
Cc1ccc(-n2nc(C)c3c2NC(=O)CC3C(=O)c2cccs2)cc1C (stereo not drawn)	–	–	–	–	–
CCc1nc(-c2ccc(-c3noc(-c4cnccn4)n3)cc2)cs1	–	–	–	–	–
COC(=O)c1c(OC)cc2c(c1C)Oc1c(Cl)c(O)c(Cl)c(C)c1C(=O)O2	31.9	–	–	–	–
CCCCc1ccc(NC(=O)Nc2ccccc2C(=O)NCC2CC2)cc1	–	–	–	–	–
Cc1ccc(NC(=O)C2CCN(C(=O)c3cc(-c4ccncc4)n[nH]3)CC2)cc1Cl	–	39	–	–	–
SMILES	USP10 inh	OTUD3 inh	USP8 inh	UCHL1 block	USP7 block
CCCCOC(=O)c1ccc(NC(=O)C(=O)CC(=O)c2ccc(OC)cc2)cc1	–	–	77.3	–	–
CC[C@@H](C(=O)[C@@H](C)[C@@H](O)[C@H](C)CCc1ccc(C)c(O)c1C(=O)O)[C@@H]1O[C@](CC)([C@H]2CC[C@](O)(CC)[C@H](C)O2)C[C@@H]1C	60.3	–	–	–	–
CCn1cc(NC(=O)CN2CCC3(CC=CCOC3)CC2)c(C)n1	–	46	–	–	–
COc1ccccc1OCC(=O)NCC(c1ccco1)N1CCOCC1 (stereo not drawn)	–	–	–	–	–
CC(=O)c1cc2c(cc1NC(=O)c1oc3c(c1C)-c1[nH]ncc1CC3)OCO2	–	–	31	–	–
CN(CC(=O)Nc1ccc2c(c1)OCO2)S(=O)(=O)c1cccs1	–	–	50	–	–

Screening data: PubChem BioAssay, Buhrlage Lab, Dana-Farber Cancer Institute and Novartis Institutes for BioMedical Research (Cambridge, Mass)
